Records with an inconclusive call do not appear. Calls of active or inactive are those of the source. The calls were made as follows, unless noted: active = hit-call score of the fitted dose curve at least 0.9, where 1 is the maximum; inactive = score below 0.9.
Key:
[1] = TAMU_HCS_1.5hr_SingleDonor1434_Cytotoxicity: Cytotoxicity Assessment using High-content Screening (HCS) Fluorescent Imaging for the Texas A&M University (TAMU) 1.5-hr Human Induced Pluripotent Stem Cell (iPSC)-derived Cardiotoxicity Assay (AID 2284234; active = hit-call score of the fitted dose curve at least 0.9, where 1 is the maximum)
How it was run: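 Nuclear counts from Hoechst 33342 imaging define cytotoxicity here, with EC10 (10% cell-count loss relative to DMSO) as point of departure. iPSC cardiomyocytes received 0.2-100 uM test chemical in 0.5% DMSO for 1.5 h at 37 C.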

[2] = TAMU_PeakParms_SingleDonor1434_QT: Texas A&M University (TAMU) 1.5-hr Human Induced Pluripotent Stem Cell (iPSC)-derived Cardiomyocytes Calcium (Ca+2) Flux Assay for Cardiotoxicity: QT (decay-rise ratio) (AID 2284235; active = hit-call score of the fitted dose curve at least 0.9, where 1 is the maximum)
How it was run: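 Decay/rise ratio of calcium-flux fluorescence scored after 90 min exposure (37C) of donor 1434 iPSC cardiomyocytes to 0.2–100 uM (0.5% DMSO). Beat-cessation and severe-notch points removed; POD is EC05, a 5% rise over DMSO.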

[3] = CCTE_Mundy_HCI_hN2_NOG_NeuriteLength: CCTE's Neurite Outgrowth Assay in human hN2 cells for Neurite Length, Mundy Lab (AID 2284220; active = hit-call score of the fitted dose curve at least 0.9, where 1 is the maximum)
How it was run: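 Using βIII-tubulin immunofluorescence and Hoechst nuclear counterstain, this component quantifies neurite length in hNP1-derived neurons.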

[4] = CCTE_Mundy_HCI_hN2_NOG_NeuronCount: CCTE's Neurite Outgrowth Assay in human hN2 cells for Neuron Count, Mundy Lab (AID 2284221; active = hit-call score of the fitted dose curve at least 0.9, where 1 is the maximum)
How it was run: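 Read-out is the number of betaIII-tubulin-positive neurons imaged by automated high-content analysis, with DMSO as negative control.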

[5] = CCTE_Mundy_HCI_Cortical_Synap_Neur_Matur_CellBodySpotCount: CCTE's Synaptogenesis and Neurite Maturation Assay in rat cortical cells for Cell Body Spot Count, Mundy Lab (AID 2284223)
How it was run: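 Chemicals were applied to AraC-treated rat primary cortical cells at DIV 7 and measured at DIV 12. Fixed cells were labelled for MAP2, synaptophysin and nuclei, and high-content imaging gave cell body synaptophysin spot counts per neuron relative to DMSO.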

[6] = CCTE_Mundy_HCI_Cortical_NOG_NeuronCount: CCTE's Neurite Outgrowth Assay in rat cortical cells for Neuron Count, Mundy Lab (AID 2284236; active = hit-call score of the fitted dose curve at least 0.9, where 1 is the maximum;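 also: neurons counted by imaging betaIII-tubulin and Hoechst stained cortical cells; cells exposed to compound for about 48 hours before fixation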)
How it was run: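 Read-out: neuron number by high-content imaging of betaIII-tubulin (Alexa Fluor-488) and Hoechst-labelled rat primary cortical cells.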

[7] = CCTE_Mundy_HCI_hNP1_Casp3_7: CCTE's Caspase-Glo 3/7 Assay in human neuroprogenitor cells for Apoptosis, Mundy Lab (AID 2284240)
How it was run: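 Neuroepithelial-lineage stem cells from WA09 embryonic cells were treated with chemicals after 40–44 h of culture. Twenty-four hours later, caspase-3/7 activation was detected luminescently after a 30 min room-temperature reagent step, with DMSO as baseline.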

[8] = CCTE_Mundy_HCI_Cortical_Synap_Neur_Matur_NeuronCount: CCTE's Synaptogenesis and Neurite Maturation Assay in rat cortical cells for Neuron Count, Mundy Lab (AID 2284242; active = hit-call score of the fitted dose curve at least 0.9, where 1 is the maximum)
How it was run: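 Rat cortical cultures; AraC DIV 5; chemical dosing + media change DIV 7 to DIV 12 (288.33 h readout). Fix, Hoechst, anti-MAP2/anti-synaptophysin immunostain; HCI neuron count vs DMSO baseline.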

[9] = CCTE_Mundy_HCI_hNP1_Pro_ResponderAvgInten: CCTE's Proliferation Assay in human neuroprogenitor cells, Mundy Lab (AID 2284224; active = hit-call score of the fitted dose curve at least 0.9, where 1 is the maximum;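 also: human neural progenitor cells hNP1 derived from WA09 embryonic stem cells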)
How it was run: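 Human neuroprogenitors (hNP1, WA09 lineage) receive test chemical after 40 to 44 hours of attachment. A four-hour BrdU pulse begins twenty hours later, followed by fixation and high content imaging; signal is referenced to DMSO controls.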

[10] = CCTE_Mundy_HCI_Cortical_Synap_Neur_Matur_NeuriteCount: CCTE's Synaptogenesis and Neurite Maturation Assay in rat cortical cells for Neurite Count, Mundy Lab (AID 2284222);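 also: exposure from day 7 to day 12 in vitro with readout at day 12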
How it was run: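 In this multiplexed morphology readout, rat primary cortical neurons are fixed at DIV 12 following dosing at DIV 7 and stained for MAP2, synaptophysin and nuclei. High-content image analysis yields neurite count.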

[11] = CCTE_Mundy_HCI_Cortical_NOG_BPCount: CCTE's Neurite Outgrowth Assay in rat cortical cells for Branch Point Count, Mundy Lab (AID 2284237)
How it was run: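 Measured 50.33 h after dosing, this morphology endpoint uses rat primary cortical cultures labelled for betaIII-tubulin. Branch points are quantified by high-content imaging, with DMSO as negative control and baseline.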

[12] = IUF_NPC2c_oligodendrocyte_migration_120hr: Leibniz Research Institute for Environmental Medicine (IUF) 120-hour Neural Progenitor Cell Migration Assay for Oligodendrocyte Migration (NPC2c) (AID 2284297);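 also: O4-positive oligodendrocyte migration distance divided by radial glia migration distance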
How it was run: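 Using fetal brain neural progenitor spheres differentiating in N2 medium at 37C, compounds were present for 120 h. Oligodendrocyte migration distance, normalized to radial glia migration, was measured from imaged O4 staining.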

[13] = IUF_NPC2a_radial_glia_migration_120hr: Leibniz Research Institute for Environmental Medicine (IUF) 120-hour Neural Progenitor Cell Migration Assay for Radial Glia Migration (NPC2a) (AID 2284298)
How it was run: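 Exposure of 0.3 mm primary hNPC spheres runs day 0 to 120 h with a half-volume medium change at day 3. Fixed cells get Hoechst staining; high-content analysis of nuclear positions yields radial glia migration distance per well, compared against DMSO controls.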

[14] = IUF_NPC2a_radial_glia_migration_72hr: Leibniz Research Institute for Environmental Medicine (IUF) 72-hour Neural Progenitor Cell Migration Assay for Radial Glia Migration (NPC2a) (AID 2284299)
How it was run: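 Readout: mean of four manual brightfield measurements of radial glia migration distance (um) at 72 h. hNPC spheres (0.3 mm) exposed to 7 compound concentrations plus solvent control on PDL/laminin, 37C, 5% CO2; activity fitted relative to DMSO.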

[15] = IUF_NPC2b_neuronal_migration_120hr: Leibniz Research Institute for Environmental Medicine (IUF) 120-hour Neural Progenitor Cell Migration Assay for Neuron Migration (NPC2b) (AID 2284300)
How it was run: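 Fetal human NPC spheres migrate on PDL/laminin during 120 h compound treatment; neuronal migration distance, glia-normalized, scored versus DMSO control.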

[16] = IUF_NPC3_neuronal_differentiation_120hr: Leibniz Research Institute for Environmental Medicine (IUF) 120-hour Neuronal Differentiation Assay (NPC3) (AID 2284301)
How it was run: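 Neuronal differentiation of primary human neural progenitors measured by high-content imaging: percent TUBB3+ of Hoechst+ nuclei within migrated area at 120 h, seven-point serial dilution plus solvent control, gain or loss relative to DMSO.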

[17] = IUF_NPC4_neurite_length_120hr: Leibniz Research Institute for Environmental Medicine (IUF) 120-hour Neuronal Morphology Assay for Neurite Length (NPC4) (AID 2284302)
How it was run: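 Neurons from differentiating human fetal neural progenitor spheres are scored for average neurite length after five days of compound exposure. Fitting uses DMSO as negative control.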

[18] = IUF_NPC5_oligodendrocyte_differentiation_120hr: Leibniz Research Institute for Environmental Medicine (IUF) 120-hour Oligodendrocyte Differentiation Assay (NPC5) (AID 2284304; active = hit-call score of the fitted dose curve at least 0.9, where 1 is the maximum;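 also: primary human fetal neural progenitor spheres plated to migrate and differentiate; share of O4-positive cells among Hoechst nuclei found by CNN image analysis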)
How it was run: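 After plating on poly-D-lysine/laminin, fetal-derived hNPC spheres differentiated for 120 h at 37C in compound-containing N2 medium, refreshed by half on day 3. O4 immunostaining over Hoechst nuclei in the migration zone gave oligodendrocyte percentage relative to DMSO.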

[19] = IUF_NPC4_neurite_area_120hr: Leibniz Research Institute for Environmental Medicine (IUF) 120-hour Neuronal Morphology Assay for Neurite Area (NPC4) (AID 2284305; active = hit-call score of the fitted dose curve at least 0.9, where 1 is the maximum)
How it was run: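 Endpoint at 120 h: automated imaging of TUBB3/Hoechst-stained differentiating human neural progenitor spheres, neurite area per neuron from skeletonization. DMSO solvent control, not above 0.1%, set the baseline; medium was half-replaced on day 3.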

[20] = CCTE_Mundy_HCI_hNP1_CellTiter: CCTE's Cell Titer-Glo 2 Assay in human neuroprogenitor cells for Viability, Mundy Lab (AID 2284241; active = hit-call score of the fitted dose curve at least 0.9, where 1 is the maximum)
How it was run: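 Measures ATP content in human neural progenitors derived from WA09 embryonic cells. Read-out at 26.5 hours after dosing, with DMSO serving as the negative control and baseline.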

Measured: AC50

CCOc1ccc2c(c1)C(C)=CC(C)(C)N2
active: [1] 50 µM
inactive: [2]

O=C(O)CCCCC(=O)O
inactive: [1] | [2]

CCCc1cc(=O)[nH]c(=S)[nH]1
inactive: [3] | [4] | [5] | [1] | [6] | [7] | [8]

COC(=O)c1ccc(O)cc1
inactive: [1] | [2]

O=c1[nH]cc(F)c(=O)[nH]1
active: [4] 2.34 µM | [9] 4.62 µM | [7] 23.8 µM
inactive: [3] | [5] | [1] | [2] | [8]

OC[C@@H](O)[C@@H](O)[C@H](O)[C@H](O)CO
not listed: [1] | [2] | [3] | [4] | [6] | [9] | [20]
inactive: all other assays above

C[Si]1(C)O[Si](C)(C)O[Si](C)(C)O[Si](C)(C)O1
not listed: [1] | [2] | [3] | [4] | [6] | [8] | [20]
inactive: all other assays above

CC(=O)Oc1ccccc1C(=O)O
not listed: [3] | [4] | [6] | [8] | [9] | [18] | [19]
inactive: all other assays above

Source: PubChem BioAssay (EPA / NIEHS)
